Sampled rows, rich in hits. Any-hit rate of the full collection: about 2.2%.
p47phox inh – blocks human p47phox regulatory protein of NADPH oxidases | P14598 | p47phox/p22phox peptide binding, fluorescence polarization, 2 h | inhibition, % at 24.7 µM | actives 0.53% (n = 220,000) | AID 1274;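 active = inhibition above about 30%, limit read from the data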;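 also: 0% = p47phox with labelled peptide and 100% = labelled peptide alone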
Target sequence (P14598 whole entry, looked up): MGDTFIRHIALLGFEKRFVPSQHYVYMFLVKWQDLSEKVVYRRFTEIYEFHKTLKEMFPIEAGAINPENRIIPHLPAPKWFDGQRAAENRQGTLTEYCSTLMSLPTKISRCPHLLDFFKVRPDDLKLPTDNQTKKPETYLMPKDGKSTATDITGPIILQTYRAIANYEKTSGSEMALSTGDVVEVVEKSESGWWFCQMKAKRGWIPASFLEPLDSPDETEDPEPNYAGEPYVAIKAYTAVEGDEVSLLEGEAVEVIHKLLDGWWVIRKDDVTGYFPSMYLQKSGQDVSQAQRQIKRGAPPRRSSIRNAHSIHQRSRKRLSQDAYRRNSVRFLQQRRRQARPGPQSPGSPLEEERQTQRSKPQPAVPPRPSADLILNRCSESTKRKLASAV
Arbovirus inh – blocks arbovirus infection; arbovirus infection cell-based antiviral screen; inhibition, % at 10 µM; actives 0.37% (n = 200,000); AID 1251; in the data active = inhibition above about 30%
DTT redox prof – compounds producing H2O2 with reducing agent – biochemical, NIH compound library profiling, artefact control for MLSCN library redox annotation, primary screen; DTT-dependent redox cycling H2O2, phenol red/HRP absorbance; 100% = 100 µM peroxide control, 0% = buffer; activation, % at 10 µM; actives 0.03% (n = 200,000);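 active = activation of at least 50% relative to the plate's high and low controls in the primary single-dose screen; inactive = activation below 50%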;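 also: compound incubated with DTT at 0.8 mM final as the reducing agent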
Autophagy mod – alters autophagy in cells; actives 0.98% (n = 190,000); MEF GFP-LC3 puncta imaging; test concentration mostly 10 µM; AID 463193; calls only at 10 µM (by protocol);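 active = percentage of spot-positive cells more than 3 SD above its plate mean, without a fluorescence outlier flag or 80% toxicity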;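 also: spot-positive cell cutoff set from DMSO-treated cells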
HMGR II inh – E. faecalis class II HMG-CoA reductase inhibition; actives 0.41% (n = 190,000); purified E. faecalis HMGR, NADPH absorbance 340 nm kinetic; AID 1066; inhibition, % at 10 µM;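 active = inhibition above a set limit, the median over all tested compounds plus 3 SD, cut at about 9.5% in these data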;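 also: enzyme runs in reverse so mevalonate oxidation gives rising NADPH absorbance; 0% = complete reaction with DMSO and 100% = background rate lacking mevalonate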
Insulin prom up – MIN6 insulin promoter up-regulation; actives 0.3% (n = 190,000); AID 1625; MIN6 insulin promoter-GFP reporter, high-content imaging; hits give high values; z-score at 5 µM;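 active = z-score above 3 at 5 µM with at least 500 cells counted in the well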
* hit, by the source's call; i = inactive; nt = not tested or not shown; + = active, no number.

SMILES	p47phox inh	Arbovirus inh	DTT redox prof	Autophagy mod	HMGR II inh	Insulin prom up
O=C(CSc1nnc(-c2ccccc2)n1-c1ccccc1)c1cccs1	35*	-1	3	i	-7	0.01
O=c1c2ccccc2sn1-c1cc(S(=O)(=O)N2CCOCC2)ccc1N1CCCC1	58*	-39	-1	i	1	nt
CCCc1cc(=O)[nH]c(SCC(=O)c2[nH]c(C)c(C(=O)OCC)c2C)n1	-16	9	0	i	-3	0.13
COc1ccc(C)cc1NC(=O)CC(NC(C)=O)c1ccccc1 (centres undefined)	-8	9	1	i	1	4.5*
Cc1ccc(C(=O)NCCn2c(N)c(C#N)c3nc4ccccc4nc32)cc1	-46	-10	0	i	-6	4.1*
Cc1nc(=S)c2ccccc2[nH]1	-4	0	0	i	15*	nt
Cc1nnc(NC(=O)c2oc3cc(C)c(C)cc3c2C)s1	-10	-2	-1	+	-4	0.55
FC(F)(F)c1nc(=S)c2ccccc2[nH]1	9	14	1	i	4	0.89
N#Cc1cnc(NN)nc1	3	-1	-2	i	-3	-0.12
O=C(CC1SC2=NCCN2C1=O)Nc1ccc(Cl)cc1 (centres undefined)	-5	10	0	+	1	-0.88
c1ccc(-c2nnc(CN3CCN(c4ccccc4)CC3)o2)cc1	1	9	-2	i	-1	-0.24
CCOC(=O)c1ccc(N2C(=O)c3n[nH]c(C)c3C2c2ccco2)cc1 (centres undefined)	5	-8	1	i	6	0.32
CCOC(=O)Cc1nnc(NC(=O)c2ccccc2OC)s1	-4	7	-5	i	-3	nt
Cc1cc(C)cc(Nc2nc3c(S(=O)(=O)c4ccccc4)nnn3c3ccccc23)c1	34*	11	0	i	-4	-0.17
N#Cc1ccc(N/N=C/c2cn(-c3ccccc3)nc2-c2ccccc2)c([N+](=O)[O-])c1	51*	-30	0	i	1	0.58
O=C1NCN(c2ccccc2)C12CCN(CCCC(c1ccc(F)cc1)c1ccc(F)cc1)CC2	15	-30	0	+	-6	-0.77
Cc1ncccc1C(=O)N1CCCC(CNC(=O)C2(c3ccc(Cl)cc3)CC2)C1 (centres undefined)	-4	2	-1	i	-1	nt
O=C(Nc1ccc(Cl)c(Cl)c1)Nc1nnc(CSc2ccccc2)s1	-13	0	1	i	2	nt
COc1cccc(C(=O)CN2C(=O)C(C)(C)Oc3ccc(C(=O)N4CCCCCC4)cc32)c1	-20	-12	-1	i	0	3.6*
Cc1ccc(CNc2ccc3c(c2)OCO3)c(C)c1	0	-14	1	+	-5	nt
CCOC(=O)C(CC)n1cnc2c(nnn2-c2ccc(C)cc2)c1=O (centres undefined)	-9	5	2	i	4	-1.1
O=C(CCC1CCCN(C(=O)CCCc2ccccc2)C1)N1CCN(c2ccccn2)CC1 (centres undefined)	95*	nt	nt	nt	nt	-0.45
CC1=NN(c2ccc(Cl)c(C(=O)O)c2)C(=O)/C1=C\c1ccc(-c2ccc(C(=O)O)cc2)o1	-16	2	-1	i	-6	-0.61
O=C(CC1SC(=O)NC1=O)Oc1ccc(/C=N/NC(=O)c2ccccc2O)cc1 (centres undefined)	2	nt	nt	nt	nt	-0.37
COCCn1c(N)c(C#N)c2nc3ccccc3nc21	2	-8	-1	i	-8	nt
SMILES	p47phox inh	Arbovirus inh	DTT redox prof	Autophagy mod	HMGR II inh	Insulin prom up
CN1CCc2nc(SCC(=O)Nc3ccc(F)cc3)c(C#N)cc2C1	37*	-2	3	i	-1	-0.05
COc1cccc(C2=NOC(C(=O)NCCN3CCOCC3)C2)c1 (centres undefined)	-13	6	-1	i	0	-0.22
CC(C)CCNC(=O)C(CC(C)C)N(Cc1ccc2c(c1)OCO2)C(=O)c1snc(C(N)=O)c1N (centres undefined)	5	-12	0	i	-4	-0.47
Cc1ccccc1OCCSCc1nc2ccccc2[nH]1	-25	66*	0	i	-6	0.6
Cc1cc(N2CCN(Cc3nc(-c4ccc(Cl)cc4)oc3C)CC2)cc(C)n1	17	nt	nt	nt	nt	-0.79
Cn1ncc2c(NNC(=O)c3ccc(Cl)cc3Cl)ncnc21	0	-20	0	i	-5	0.16
O=C(c1ccc(Cl)c([N+](=O)[O-])c1)N1CCN(c2ccccn2)CC1	-4	6	0	i	-3	0.08
COc1ccc(C(=O)NCC(=O)OCC(=O)Nc2cccc(S(=O)(=O)N3CCCC3)c2)cc1	-11	nt	nt	nt	nt	1.4
COC(=O)c1ccc(COC(=O)c2ccc(SC)cc2OC)cc1	-13	-11	0	i	3	-0.83
COCCN1C(=O)N[C@@H](c2cccc(F)c2)C(C(=O)OC)=C1C	-10	nt	nt	nt	nt	-0.15
CCn1c2ccc(OC)cc2c2nc3ccccc3nc21	-27	-4	1	i	0	0.05
CSc1ncc(Cl)c(C(=O)C(C#N)c2nc3c(C)cc(C)cc3c(=O)[nH]2)n1 (centres undefined)	-11	41*	-1	i	-2	-0.02
O=C(Nc1ccc(OC(F)(F)F)cc1)c1[nH]ncc1[N+](=O)[O-]	-1	30*	0	i	-2	-0.11
Cc1ccc(-c2csc3ncnc(N4CCN(C(=O)c5ccccc5)CC4)c23)cc1	-10	-21	0	i	1	-0.33
Nc1c(-c2ccccc2)c(CSc2nc3ccccc3[nH]2)nn1-c1ccc(Cl)cc1	-16	3	0	i	3	-0.7
O=C(Nc1cccc(Cl)c1)Nc1ccnc(-c2cccnc2)n1	-1	34*	-2	i	1	-1.6
O=C(O)c1cccc2c1C(=O)c1ccccc1C2=O	4	10	-1	+	0	1.1
COC(=O)c1nn2c(C(F)(F)F)cc(-c3ccc(Br)o3)nc2c1Br	nt	nt	0	+	nt	0.23
COc1ccc(C(=O)Nc2cc(OC)c(NC(=O)c3ccco3)cc2OC)cc1	63*	-1	-1	i	-4	0.3
COc1ccc(OCC(=O)Nc2cccc3ncccc23)cc1	-3	-2	1	i	-6	-0.01
Cc1ccc(NC(=O)CSc2nc(NS(=O)(=O)c3ccccc3)cc(=O)[nH]2)cc1	-14	-2	0	i	0	-0.33
COc1ccc(-n2c(N3CCN(C)CC3)nc3sc4c(c3c2=O)CCCCC4)cc1	-15	-18	-3	+	-1	nt
c1ccc2cc3[nH]c(CN4CCOCC4)nc3cc2c1	-1	-14	2	i	10*	0.38
